Experimental data reported in the supplement of paper PMC6411743.
± gives the standard deviation of the averaged measurements. About 5,400 targets were measured; listed, in parts, are those with the largest changes and a random draw of the rest.

Molecular target: T1, B1ALK7|Q14155-1|Q14155-5 (UniProt Q14155)
T1 sequence (whole entry): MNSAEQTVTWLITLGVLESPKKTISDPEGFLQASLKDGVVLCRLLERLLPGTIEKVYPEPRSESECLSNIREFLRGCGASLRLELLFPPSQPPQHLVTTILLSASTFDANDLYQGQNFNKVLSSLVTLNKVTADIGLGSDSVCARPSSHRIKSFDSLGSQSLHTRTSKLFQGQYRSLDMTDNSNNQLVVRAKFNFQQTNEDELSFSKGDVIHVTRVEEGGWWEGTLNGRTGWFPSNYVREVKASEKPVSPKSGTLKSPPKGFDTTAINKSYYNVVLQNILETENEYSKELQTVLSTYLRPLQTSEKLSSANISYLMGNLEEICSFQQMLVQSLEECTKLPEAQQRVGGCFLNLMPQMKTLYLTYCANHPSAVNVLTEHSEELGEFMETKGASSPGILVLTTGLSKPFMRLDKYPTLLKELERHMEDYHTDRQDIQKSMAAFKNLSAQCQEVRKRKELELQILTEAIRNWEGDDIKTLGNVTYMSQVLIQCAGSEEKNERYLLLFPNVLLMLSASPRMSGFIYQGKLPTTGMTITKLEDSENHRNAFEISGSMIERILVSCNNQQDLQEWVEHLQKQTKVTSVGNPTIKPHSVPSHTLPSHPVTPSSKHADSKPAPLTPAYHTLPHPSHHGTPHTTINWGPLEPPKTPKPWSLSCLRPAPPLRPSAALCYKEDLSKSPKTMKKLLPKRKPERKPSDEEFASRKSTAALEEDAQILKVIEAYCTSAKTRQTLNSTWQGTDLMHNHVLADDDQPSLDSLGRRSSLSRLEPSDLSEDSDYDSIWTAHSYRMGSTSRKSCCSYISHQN
Assay: NP40-soluble protein abundance relative to vehicle (solubility fold change) (ratio); higher = more soluble protein in presence of GTP
Experimental: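 Solubility proteome profiling in Jurkat crude lysate. Lysate was treated with Mg-GTP (0.1-10 mM) for 10 min at room temperature and 3 min at 37 °C, then solubilised with 0.8% NP40 and benzonase, followed by ultracentrifugation. Proteins were quantified by TMT10 LC-MS/MS; the value is the NP40-soluble abundance relative to the NP40-processed vehicle, from 3 independent experiments.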

Q: Nc1nc2c(ncn2[C@@H]2O[C@H](COP(=O)(O)OP(=O)(O)OP(=O)(O)O)[C@@H](O)[C@H]2O)c(=O)[nH]1 [guanosine triphosphate] was tested. Which NP40-soluble protein abundance (concentration: 0.1mM) did it give?
A: 0.994 ± 0.036

Q: What about the NP40-soluble protein abundance (concentration: 0.5mM) of the same molecule?
A: 0.9903 ± 0.0023

Q: And the NP40-soluble protein abundance (concentration: 1mM)?
A: 1.004 ± 0.007

Q: And the NP40-soluble protein abundance (concentration: 2mM)?
A: 1.01 ± 0.028

Q: What about the NP40-soluble protein abundance (concentration: 4mM) of the same molecule?
A: 0.996 ± 0.015

Q: And the NP40-soluble protein abundance (concentration: 6mM)?
A: 0.9797 ± 0.0044

Q: What about the NP40-soluble protein abundance (concentration: 8mM) of the same molecule?
A: 1 ± 0.033

Q: And the NP40-soluble protein abundance (concentration: 10mM)?
A: 0.977 ± 0.046
